“And” between values parts separate entries of the source, which are not always exact repeats. Identical values can stand only once. Screen size: about 16,000 compounds; about 2,600 (16%) were called active. Another 20% or so got no clear call; they are omitted. The call rests on the fitted dose curve; in most records, active means well fitted curve in the direction sought with a large enough effect; inconclusive means small, poorly fitted or top-dose-only effect, or effect the other way; inactive means no such curve, though single readings can be large or run the other way. Not all results are given here. Where a structure was tested more than once in an assay, its records may differ in their call.
Molecular target: Cytochrome P450 2D6 (Homo sapiens) (UniProt P10635)
Assay: Cytochrome panel assay with activity outcomes
Conditions: recombinant CYP, pro-luciferin dealkylation, luminescence, p450-cyp2d6; series mostly up to 57.1 µM
On the % scale 0 is the no-effect control and ±100 the full control effect.

Chain of Cytochrome P450 2D6 (Homo sapiens) (P10635 whole entry, looked up): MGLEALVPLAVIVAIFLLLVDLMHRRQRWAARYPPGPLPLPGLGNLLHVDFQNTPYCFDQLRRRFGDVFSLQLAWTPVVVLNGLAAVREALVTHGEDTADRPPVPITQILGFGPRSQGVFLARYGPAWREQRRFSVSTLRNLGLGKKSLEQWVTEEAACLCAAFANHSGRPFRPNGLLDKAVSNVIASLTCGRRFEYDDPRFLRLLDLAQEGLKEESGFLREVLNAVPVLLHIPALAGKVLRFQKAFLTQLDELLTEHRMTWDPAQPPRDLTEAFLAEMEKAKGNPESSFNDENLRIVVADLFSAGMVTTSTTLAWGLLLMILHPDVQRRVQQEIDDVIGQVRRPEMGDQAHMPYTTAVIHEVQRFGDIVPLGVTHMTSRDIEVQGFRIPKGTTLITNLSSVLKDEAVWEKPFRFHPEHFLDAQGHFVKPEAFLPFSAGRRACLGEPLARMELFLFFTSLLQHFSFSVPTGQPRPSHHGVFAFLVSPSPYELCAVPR

AC50, inactive:
c1ccc(Cc2nnc(Sc3ccccc3)c3ccccc23)cc1, CNC(=O)NC(=O)CSc1nnc(-c2ccco2)n1Cc1ccccc1, COc1cc(OC)c(C(=O)CCCCN2CCC3(CC2)NC(=O)NC3=O)cc1NS(=O)(=O)c1ccc(C(F)(F)F)cc1, COc1ccc(C2/C(=C(/O)c3ccc(Cl)cc3)C(=O)C(=O)N2CCN2CCOCC2)c(OC)c1 (stereo unspecified), Cc1cc(-c2cccc([N+](=O)[O-])c2)nc2ccc3ccccc3c12, COc1ccc2[nH]c(=O)c(CN(CCO)C(=O)c3cccs3)cc2c1, COc1ccc2[nH]cc(C=O)c2c1, Cn1c(=O)c(-c2ccccc2)nc2cncnc21, CCC/C=C(\CCC)C(NC(=O)OCC(C)C)c1ccc(C(=O)OC)cc1 (stereo unspecified), N#CCSc1ncnc2c1cnn2CCO, CCN1C(=O)c2cccc3c(NC(=O)c4cccc(N5C(=O)CCC5=O)c4)ccc1c23, CC(=O)NC1(c2cccc(F)c2)CCN(CC(=O)NC(C)C)CC1, O=C(NC1CCCCC1)c1sc(=S)n2c1[nH]c(=O)c1ccccc12, FC(F)(F)c1ccccc1-n1ccnc1, COc1ccc([C@@H]2CNC(=O)C2)cc1OC1CCCC1, COc1ccccc1NC(=O)CN1CCN(c2ccccc2F)CC1, CC(=O)N1CCC2(CCCN(c3ccccn3)C2)CC1, Nc1ccccc1C#Cc1ccccc1, N=C(N)SCCN, CC1(C)O[C@@H]2C[C@H]3[C@H]4C[C@H](F)C5=CC(=O)C=C[C@@]5(C)[C@@H]4[C@H](O)C[C@]3(C)[C@]2(C(=O)CO)O1, O=S(=O)(c1ccccc1)N1CCCC1c1nc2ccccc2s1 (stereo unspecified), CCOC(=O)CN(c1ccccn1)S(=O)(=O)c1ccccc1, Cc1cccc(C)c1NC(=O)N1CCC(N2CCCCC2)CC1, Cc1ccc(-c2ccc(CCC(=O)O)n2CC2CCCO2)cc1 (stereo unspecified), CC1=CC(C)(C)N(C)C(=O)N1c1ccc(Cl)cc1, CC(C)NC(=O)N1CCN(c2ccncc2S(=O)(=O)N2CCOCC2)CC1, N#Cc1c(-c2ccc(Cl)cc2)nc2n(c1=O)CCCS2, Cc1ccc(OCCCC(=O)Nc2ccccc2C(F)(F)F)cc1, COc1cc(C(=O)NC(=S)Nc2ccc(Cl)c(C(=O)O)c2)cc(OC)c1OC, COC(=O)[C@@H]1C[C@H]1[C@@H](NC(=O)c1ccccc1)c1ccccc1, CCC/C=C(\CCC)C(NC(=O)c1cccs1)c1ccc(C(=O)OC)cc1 (stereo unspecified), O=C(NCc1ccccc1)c1ccc2c(c1)C(=O)N(CC1CCCO1)C2=O (stereo unspecified), OCCNc1nc2ccccc2[nH]1, Cc1nn(-c2ccc(Cl)cc2)c2sc(C(=O)c3c(N)n(C)c(=O)n(C)c3=O)cc12, COc1ccc(C(C(=O)NC2CCCC2)N(Cc2ccc(F)cc2)C(=O)c2ccn[nH]2)cc1OC (stereo unspecified), COc1cc(/C=N/NC(=O)c2cccs2)ccc1OCc1ccccc1, COc1ccc(-c2nc3cnc(Nc4cccc(OC)c4)nc3n(CCC#N)c2=O)cc1, O=C(Nc1nc(-c2ccccc2)cs1)c1ccc(Br)o1, COc1ccc(NC(=O)c2ccc3c(=O)n(Cc4ccco4)c(=S)[nH]c3c2)c(OC)c1, CC1=NN(c2ccc(C)cc2C)C(=O)C1C(c1ccccc1)C1C(=O)N(c2ccc(C)cc2C)N=C1C (stereo unspecified), O=C(O)c1c2ccccc2cc2ccccc12, O=C1OC2CC3CC1CC(O)(C3)C2 (stereo unspecified)

AC50, active:
COc1cc(/C=C(\C#N)C(N)=O)cc(CSc2nc3ccccc3s2)c1O 0.0251 µM, Cc1cc2c(nc1C)CCCN2C[C@H](O)CN1CCCc2nc(-c3ccc(Br)cc3)ccc21 3.16 µM, OCCN1CCN(CCOc2cccc(Cl)c2)CC1 5.01 µM, CN(Cc1ccco1)c1ccnc(-c2cccc(NS(C)(=O)=O)c2)n1 20 µM, CC(=O)NCCNc1nc(-c2ccccc2Cl)nc2ccccc12 12.6 µM, Cc1cccc(OCCCCCn2ccnc2)c1 0.1 µM, Cn1c(-c2ccc(F)cc2)cnc1NCc1ccc(F)cc1 0.0355 µM, CC(C)=NO[C@@H](C)CN1CCCCc2nc(C)c(C)cc21 2.51 µM, Cc1nn(S(=O)(=O)c2cccs2)c(C)c1Sc1ccc([N+](=O)[O-])cc1 2.24 µM, CCN(Cc1ccccc1)Cc1cccc([N+](=O)[O-])c1 0.794 µM, COc1ccc(-c2cc(C(F)(F)F)nc(NCc3cccnc3)n2)cc1 31.6 µM, Cc1cccc(N(CC(=O)NCCSCc2ccco2)S(=O)(=O)c2ccccc2)c1 10 µM, CCN(C(=O)c1cnc(N2CCN(c3ncccn3)CC2)c2ccccc12)c1cccc(Cl)c1 10 µM, NC(=NCCCCCCN=C(N)/N=C(\N)Nc1ccc(Cl)cc1)/N=C(\N)Nc1ccc(Cl)cc1 7.94 µM, O=C(c1ccco1)N1CCC2(CCCN(Cc3ccncc3)C2)CC1 3.16 µM, S=C(NCc1ccco1)N1CCN(C(c2ccccc2)c2ccccc2)CC1 7.94 µM, CC(=O)Nc1cc(C(F)(F)F)ccc1Oc1cccc(Br)c1 10 µM, Clc1ccc(CO[C@@H](Cn2ccnc2)c2ccc(Cl)cc2Cl)cc1 0.2 µM

activity, negative = inhibition, inactive:
CO[C@H]1COC(=O)[C@H](C)NC(=O)C/C=C\[C@@H](C)[C@H](OC)COC(=O)[C@@H](OCc2ccccc2)/C=C\[C@@H]1C 3.57% [at 11.4 µM], N[C@@H]1[C@@H]2[C@@H]3C[C@H]4N(CC[C@@]14C(=O)C(=O)O)CC3=CCO[C@@H]2CC(=O)O -4.74% [at 11.4 µM], O=C(O)[C@@H]1[C@@H](C(=O)NCc2ccncc2)[C@@H]2C=C[C@@H]1O2 -9.91% [at 11.4 µM], Nc1cccc2cc(S(=O)(=O)Nc3ccc(C(=O)O)cc3)ccc12 4.25% [at 11.4 µM], O=C(CSc1ncnc2nc[nH]c12)c1ccccc1 -6.92% [at 11.4 µM], CC1(C)[C@@H]2CC[C@]1(C)[C@@H](OC(=O)CSC#N)C2 -15% [at 11.4 µM], Cc1cc2c(nc1C)CCCN2C[C@H](O)CN1CCCc2nc(-c3ccc(Br)cc3)ccc21 -14.3% [at 11.4 µM], NC(N)=Nc1nc2ccc([N+](=O)[O-])cc2[nH]1 2.98% [at 11.4 µM], Cn1ncc2c(Nc3cccc(Cl)c3)nc(Nc3cccc(Cl)c3)nc21 16.7% [at 11.4 µM], O=[N+]([O-])c1cc(Cl)cc2c1nc(NCCO)c1ccccc12 -18% [at 11.4 µM], O=C(O)CC[C@]1(C(=O)O)CCC(=O)c2ccccc21 10.4% [at 11.4 µM], CCOc1ccc2nc3cc(N=Nc4ccc(N)nc4N)ccc3c(N)c2c1 -4.78% [at 11.4 µM], COc1cc(CN2CCCCC2)cc2cc(C(=O)O)c(=O)oc12 4.16% [at 11.4 µM], Nc1nc2c(c(=O)[nH]1)N[C@H](CCNc1ccc(C(=O)O)cc1)CN2 1.76% [at 11.4 µM], CN(C)c1ccc(C(c2ccc(N(C)C)cc2)c2ccc([N+](=O)[O-])cc2)cc1 14% [at 11.4 µM], NC(=S)SCCC(=O)O 4.51% [at 11.4 µM], C/C(CCN1CCCCc2nc(C)c(C)cc21)=N\O[C@@H](C)c1cn([C@H](CO)Cc2ccccc2)nn1 -8.6% [at 11.4 µM] and -9.25% [at 11.4 µM], COC(=O)[C@@H]1O[C@@H](c2c(OC)c(OC)c(C)c(OC)c2OC)[C@H](C)[C@@H](O)[C@@H]1C 15.2% [at 11.4 µM], C[C@H](C(=O)c1ccncc1)c1ccccn1 -3.93% [at 11.4 µM], C[C@@H]1Oc2ccc(C(=O)C[C@@H](C(=O)O)c3ccc4c(c3)OCO4)cc2O1 -15.2% [at 11.4 µM], O=C(O)/C(Cc1ccc([N+](=O)[O-])cc1)=N/O 6.05% [at 11.4 µM], C/C(=N/O)[C@@H]1C[C@H](CC(=O)O)C1(C)C -1.22% [at 11.4 µM], COC(=O)[C@H](Cc1ccccc1)NC(=O)[C@@H](C)CO 3.71% [at 11.4 µM], CC1=NN(c2ccc(S(=O)(=O)O)cc2)C(=O)/C1=C\c1ccc(Cl)cc1 5.53% [at 11.4 µM], COC(=O)CCCC(=O)O 8.35% [at 11.4 µM], CN[C@@H](c1ccncc1)[C@@H](NC)c1ccncc1 -10.1% [at 11.4 µM]

— PubChem BioAssay AID1851 (National Center for Advancing Translational Sciences (NCATS), 2009)
